{
  "source": "ChEMBL document CHEMBL3988442",
  "about": "“University of Dundee, Small-Polar-MMV Screening Library” (2021)",
  "note": "The whole screen tested about 48,000 compounds, of which about 13,000 (27%) showed an effect of 50% or more. Some of the results follow.",
  "data": [
    {"test_system": "Wolbachia pipientis", "assay": "Anti-Wolbachia Cell-Based Screen", "type": "functional", "design": "scale not given: in the data most compounds retested in dose-response had high values", "details": "5 µM", "units": {"Percent Effect": "%"}, "values": [
      {"smiles": "O=C1CC(NCc2ccc(OC(F)F)cc2)CN1Cc1cccc(F)c1", "note": "(centres undefined)", "Percent Effect": 2.286},
      {"smiles": "O=C(c1cnc2[nH]c(=O)[nH]c(=O)c2c1)N1CCCC1C1CCCCC1", "note": "(centres undefined)", "Percent Effect": 5.907},
      {"smiles": "Cc1nc([C@@H]2C[C@H]3CN(Cc4scnc4C)C[C@H]3O2)no1", "Percent Effect": -8.778},
      {"smiles": "Cc1ncnc(NCCCN2CCCCC2CO)c1C", "note": "(centres undefined)", "Percent Effect": 93.53},
      {"smiles": "O=C1NC(C(=O)NCc2cccnc2Oc2ccc(F)cc2F)CO1", "note": "(centres undefined)", "Percent Effect": 106.1},
      {"smiles": "c1ccc(-n2ccc(CN3CCCC3Cn3cncn3)n2)cc1", "note": "(centres undefined)", "Percent Effect": 128.5},
      {"smiles": "COCCNC(=O)NCCS(=O)(=O)N1CCN(c2cccc(C)c2)CC1", "Percent Effect": 9.148},
      {"smiles": "CN1CC2(COCCN(c3ncccn3)C2)OCC1=O", "note": "(centres undefined)", "Percent Effect": -2.048},
      {"smiles": "CCN1CC(c2ccccc2)CC2(CCN(Cc3ncc[nH]3)CC2)C1", "note": "(centres undefined)", "Percent Effect": -4.226},
      {"smiles": "COCCN1CCN(CC(=O)N(C)Cc2ccc(C)o2)CC1C", "note": "(centres undefined)", "Percent Effect": 6.475},
      {"smiles": "O=C(c1ccnc(N2CCOC(c3ccc(Cl)cc3)C2)c1)N1CCCC1", "note": "(centres undefined)", "Percent Effect": 5.063},
      {"smiles": "Fc1ccc(CN2CCO[C@H]3[C@H](OCC4CCCC4)CC[C@@H]32)cc1.O=C(O)C(F)(F)F", "Percent Effect": 109},
      {"smiles": "COc1cccc(CC(=O)NCC(Cc2ccc(F)cc2)C(N)=O)c1", "note": "(centres undefined)", "Percent Effect": 112.8},
      {"smiles": "O=C(O)C(F)(F)F.O=C1CC2(CCCCN2C(=O)c2ccco2)CN1c1cccnc1", "note": "(centres undefined)", "Percent Effect": 3.429},
      {"smiles": "Cc1cnn(CCCn2ncc(N3CCC(CN)C3)cc2=O)c1", "note": "(centres undefined)", "Percent Effect": -3.735},
      {"smiles": "Cc1cc(C2CCCN(CCCS(=O)(=O)c3ccccc3)C2)n[nH]1", "note": "(centres undefined)", "Percent Effect": -3.796},
      {"smiles": "Cc1[nH]ncc1CCCNC(=O)N1CCC(C(N)=O)CC1", "Percent Effect": -4.643},
      {"smiles": "CCCc1nc(CNc2cccc(C(=O)N3CCCC(O)C3)c2)no1", "note": "(centres undefined)", "Percent Effect": 1.271},
      {"smiles": "Fc1ccc(CN2CCC3(CC2)CC(c2cccnc2)CO3)cc1.O=C(O)C(F)(F)F.O=C(O)C(F)(F)F", "note": "(centres undefined)", "Percent Effect": 97.05},
      {"smiles": "COc1cccc2c1OCC(CNc1cc(N)nc(SC)n1)C2", "note": "(centres undefined)", "Percent Effect": 103.8},
      {"smiles": "COc1ccc(Br)cc1Cn1nc(C(N)=O)ccc1=O", "Percent Effect": 5.156},
      {"smiles": "COc1cc(NCCNC(=O)c2cscc2C)cc(OC)c1", "Percent Effect": -3.159},
      {"smiles": "Cc1ccc(C2(O)CCN(C(=O)CCn3c(C)cccc3=O)CC2)nc1", "Percent Effect": 106.7},
      {"smiles": "c1cncc(-c2ccnn2CN2CCOCC2)c1", "Percent Effect": -10.55},
      {"smiles": "CN(C)S(=O)(=O)NCc1cccnc1Oc1ccccc1", "Percent Effect": -16.22},
      {"smiles": "CCN(CC)Cc1cc(C(=O)N2CC[C@@]3(O)CCCC[C@H]3C2)c(C)o1", "Percent Effect": -6.043},
      {"smiles": "COc1ccccc1CC(=O)NC(CC(=O)O)c1ccc(F)cc1", "note": "(centres undefined)", "Percent Effect": 7.485},
      {"smiles": "CCc1nnsc1C(=O)NCCn1nc2ccccn2c1=O", "Percent Effect": 6.254},
      {"smiles": "c1ccc2c(c1)CC(CNCc1ccncc1)(N1CCCCC1)C2", "Percent Effect": -2.88},
      {"smiles": "O=C(O)C(F)(F)F.O=C(O)C(F)(F)F.O=C(O)C(F)(F)F.c1ccc(CN2CCc3ncnc(N4CCCC4)c3CC2)nc1", "Percent Effect": 8.605},
      {"smiles": "CCNC(=O)[C@@H]1C[C@H](N)CN1C(=O)c1cccc(CCC(C)(C)O)c1", "Percent Effect": 102.7},
      {"smiles": "Cl.Cl.Cl.c1cnc(NCc2cncc3c2CCN(Cc2cccnc2)C3)nc1", "Percent Effect": 11.16},
      {"smiles": "Cc1nc(C)c(CNC[C@@]2(COc3cccnc3)C[C@@H](O)[C@@H](O)C2)s1.Cl.Cl", "Percent Effect": 0.5308},
      {"smiles": "CC(c1nc(C2CC2)no1)N1CCN(CCN2CCCC2=O)CC1", "note": "(centres undefined)", "Percent Effect": 130.5},
      {"smiles": "Cc1cc(CNC(=O)NCc2ccccc2N2CCOCC2)no1", "Percent Effect": -16.89},
      {"smiles": "O=C1NC(C(=O)NCc2cccnc2Oc2ccc(F)c(F)c2)CO1", "note": "(centres undefined)", "Percent Effect": 103.5},
      {"smiles": "Cc1nc(CCN(C)C(=O)CN2C(=O)OC[C@@H]2c2ccccc2)no1", "Percent Effect": 2.107},
      {"smiles": "O=C(NCC1CC1)c1cc2c(s1)CCN2c1ncccn1", "Percent Effect": 107.3},
      {"smiles": "Cc1ccc(CN2CCC[C@]3(C(=O)O)CN(c4ncccn4)C[C@@H]3C2)o1.O=C(O)C(F)(F)F", "Percent Effect": -9.127},
      {"smiles": "COCCCN1C(=O)CC[C@H]2CN(c3nc4ccccc4s3)CC[C@H]21", "Percent Effect": -8.201},
      {"smiles": "Cc1cccc(CN2CCc3c(nc(N4CCCCC4C)[nH]c3=O)C2)n1", "note": "(centres undefined)", "Percent Effect": -2.625},
      {"smiles": "CCN(C)c1ncnc2c1CCN(Cc1ccoc1)CC2", "Percent Effect": 5.87},
      {"smiles": "NCC1Cc2cc(-c3cnccn3)cc(Cl)c2O1", "note": "(centres undefined)", "Percent Effect": 3.613},
      {"smiles": "CN(C)CC1CN(C(=O)NCc2ccccc2)Cc2nccn2C1.O=C(O)C(F)(F)F", "note": "(centres undefined)", "Percent Effect": -13.89},
      {"smiles": "Cc1cc(C)n2cc(CN3CCCC3Cn3nc(C)nc3C)nc2n1", "note": "(centres undefined)", "Percent Effect": -6.959},
      {"smiles": "O=C(NCCSCc1cccs1)C1CCCN(C(=O)N2CCCC2)C1", "note": "(centres undefined)", "Percent Effect": -5.994},
      {"smiles": "CC(=O)N1CCC(N[C@@H]2CO[C@H](CNC(=O)c3cccs3)[C@H]2O)CC1", "Percent Effect": 1.318},
      {"smiles": "CS(=O)(=O)c1ccc(NC(=O)CSc2ccc3c(c2)CCC3)cc1", "Percent Effect": 1.625},
      {"smiles": "Cc1nc(CN2CC[C@H](OCC3CC3)[C@@H]2Cc2cccnc2)cs1.O=C(O)C(F)(F)F.O=C(O)C(F)(F)F", "Percent Effect": 110.4},
      {"smiles": "CCOc1ccc(CN2C(=O)CC(C)(C(C)C)C2=O)nc1", "note": "(centres undefined)", "Percent Effect": -23.31},
      {"smiles": "CCN1CCC2(CC1)CC(NC(=O)c1csnn1)c1ccccc1O2.O=C(O)C(F)(F)F", "note": "(centres undefined)", "Percent Effect": -74.83},
      {"smiles": "Cc1csc(CNc2nc3c(s2)c(C)nn3C)n1", "Percent Effect": -2.391},
      {"smiles": "CC(=O)N1CCN(C(=O)CN2CCN(c3cccc(C)c3)CC2)CC1", "Percent Effect": 4.87},
      {"smiles": "CNC(=O)C1CN(C)CCN(C(=O)CCn2nnc3ccccc32)C1", "note": "(centres undefined)", "Percent Effect": 120.6},
      {"smiles": "Cc1cccc(S(=O)(=O)NC(=O)c2ccc3c(c2)nnn3C)c1", "Percent Effect": -16.64},
      {"smiles": "COCc1ccccc1C(=O)N1CCCC(n2nc(C)cc2C)C1", "note": "(centres undefined)", "Percent Effect": 4.248},
      {"smiles": "O=C(NCCNc1ncccn1)C1CCN(C(=O)NC2CC2)CC1", "Percent Effect": 95.19},
      {"smiles": "COc1ccc2c(C(=O)N(C)C)cc(-c3cnc(N)nc3)nc2c1", "Percent Effect": -11.66},
      {"smiles": "Cc1cc(N(C)C)nc(C2COCCN2Cc2cscn2)n1", "note": "(centres undefined)", "Percent Effect": 100.1},
      {"smiles": "COCCNC(=O)c1cc2c(s1)CCN2S(C)(=O)=O", "Percent Effect": 90.75},
      {"smiles": "CN(C)C[C@@H]1CCC[C@@H]2CN(c3cccnc3)C[C@@H]21.O=C(O)C(F)(F)F", "Percent Effect": 5.573},
      {"smiles": "Cc1cc(CN2CCC(CNC(=O)c3cnc(C)nc3C)C2)[nH]n1", "note": "(centres undefined)", "Percent Effect": -6.024},
      {"smiles": "COc1cc([C@@H]2N[C@H](c3nccs3)Cc3ccsc32)cc(OC)c1OC", "Percent Effect": 111.7},
      {"smiles": "O=C(NCCN1CCCC1)Nc1cc(C(=O)N2CCOCC2)ccc1Cl", "Percent Effect": -2.741}
    ]}
  ]
}
